Records with an inconclusive call do not appear. Where a call stands in place of a potency, no number is given. Calls of active or inactive are those of the source. Calls come from the whole dose curve; as a rule, active = well fitted cell-killing curve with a large enough effect; inconclusive = small, poorly fitted or top-dose-only effect, or effect the other way; inactive = no such curve, though single readings can be large or run the other way.
Potency is the fitted concentration of half-maximal effect.

This test has as its system SW626. In words: Confirmatory qHTS for gynecologic anti-cancer compounds from libraries of approved drugs and bioactive compounds. Note: nearly all actives have a fitted effect of over 55% in size. Conditions: gynecologic cancer cell panel viability, ATPlite luminescence, 48 h; series mostly up to 57.6 µM. Summed up:
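Cells (1,000/well) were plated, left 16 h at 37 C/5% CO2, then given compound at 11 concentrations (1:3) from 57.5 uM to 0.977 nM for 48 h. ATPlite luminescence after 15 min at room temperature gave IC50 values.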
`C[C@H]1CCC/C=C/C2C[C@H](O)C[C@H]2[C@H](O)/C=C/C(=O)O1` (some centres not stated): the Potency was 0.172 µM (active). As for `CCOc1ccccc1-n1c(C(C)N2CCN(C(=O)COc3ccc(Cl)cc3)CC2)nc2ccccc2c1=O` (configuration not stated), the figure is 4.85 µM (active); as for `CCN1CCN(C(=O)Cc2ccc(Nc3ncc(F)c(Nc4ccc(C(=O)Nc5ccccc5Cl)cc4)n3)cc2)CC1`, “inactive”; as for `C=C(C)[C@H]1Cc2c(ccc3c2O[C@@H]2COc4cc(OC)c(OC)cc4[C@@H]2C3=O)O1`, “inactive”.

With `O=C(O)Cc1ccccc1`, the Potency entry was “inactive”. The result for `CCNC(=O)C[C@@H]1N=C(c2ccc(Cl)cc2)c2cc(OC)ccc2-n2c(C)nnc21` reads “inactive”. As for `C[C@]12CC[C@H]3[C@@H](CCC4=CC(=O)CC[C@@H]43)[C@@H]1CC[C@@H]2OC(=O)CCc1ccccc1`, the entry is “inactive”.

(Values after PubChem BioAssay AID1345085 (National Center for Advancing Translational Sciences (NCATS), 2018).)
